HT1080NT lethal: qHTS for induction of synthetic lethality in tumor cells producing 2HG: qHTS for the HT-1080-NT fibrosarcoma cell line; HT-1080-NT fibrosarcoma viability, CellTiter-Glo ATP luminescence, 48 h; Potency, µM (series often up to 46.1 µM), hits mostly cytotoxic; 360,000 tested, 1.6% active;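 note: NT is the 2HG producing partner of a matched IDH1 knockdown line; nearly all actives have a fitted effect of over 55% in size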
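HT-1080-NT fibrosarcoma cells (2HG-overproducing), 750 cells/well in RPMI with 5% FBS, dosed after 2 h and incubated 48 h at 37C. CellTiter-Glo luminescence normalized to DMSO and no-cell wells; concentration-response curves fitted and classed.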
HT1080 IDH1KD tx: qHTS for induction of synthetic lethality in tumor cells producing 2HG: qHTS for the HT-1080-IDH1KD cell line. HT-1080 IDH1 knockdown viability, ATP luminescence, 48 h. Potency, µM (doses to about 46.1 µM), usual class: cytotoxic. 360,000 tested, 2% active
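IDH1KD HT-1080 cells, 750/well, RPMI + 5% FBS; compound pinned after 2 h settling; 48 h, 37 °C; CellTiter-Glo luminescence; % activity normalised to DMSO and no-cell wells; curves fitted, classed by r2 and efficacy.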
KB-V1 cytotox: qHTS assay for MDR1-selective chemotherapeutics: Primary screen using the drug-selected MDR subline cells KB-V1. KB-V1 MDR cells viability, CellTiter-Glo, 72 h. Potency, µM (highest dose often 46.1 µM), usual class: cytotoxic. 400,000 tested, 3.4% active; note: nearly all actives have a fitted effect of over 60% in size
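Potencies derive from concentration-effect curves fitted to normalized luminescence (CellTiter-Glo) of KB-V1 cells treated for 72 h at 37 degrees C in phenol-red-free DMEM containing 10% FBS.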
ATXN2 expr inh: Primary qHTS for Inhibitors of ATXN expression | HEK-293 ATXN2-luciferase reporter, luminescence, 24 h | Potency, µM (doses to about 57 µM), most hits filed as inhibitors | 360,000 tested, 0.72% active | AID 1745845, 2022; note: nearly all actives have a fitted effect of over 55% in size
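ATXN2-luciferase reporter cells (luciferase flanked by upstream and downstream ATXN2 gene portions) were treated 24 h at 37 °C with compounds at up to 57 uM. SteadyGlo luminescence gave expression; GF-AFC fluorescence gave viability.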
S2 tox: Viability Counterscreen for Primary qHTS for Inhibitors of ATXN expression; S2 cells (HEK-293 line with an ATXN2-luciferase reporter) viability, CellTiter-Fluor protease fluorescence, 24 h; Potency, µM (titrated, usually from 56.7 µM), hits mostly cytotoxic; 400,000 tested, 0.49% active; AID 651635, 2014; note: nearly all actives have a fitted effect of over 40% in size
KB-3-1 cytotox: qHTS assay for MDR1-selective chemotherapeutics: Primary screen using the parental adenocarcinoma cell KB-3-1; KB-3-1 viability, CellTiter-Glo ATP luminescence, 72 h; Potency, µM (highest dose often 46.1 µM), actives largely listed as cytotoxic; AID 1347075, 2019; 400,000 tested, 1.4% active; note: nearly all actives have a fitted effect of over 60% in size
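Using CellTiter-Glo luminescence, growth of non-resistant KB-3-1 adenocarcinoma cells is assessed 72 h after pin-tool compound addition at 37 °C. Normalized responses across the concentration series yield fitted curves.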
Hits are given with their value; 0 = inactive; ? = inconclusive; - = no result given; [ ] = another dose, or the depositor's remark. Only some compounds are listed: those with a hit (about 6.2% of all), similar ones and a draw of the others. Calls come from the whole dose curve; as a rule, active = well fitted curve in the direction sought with a large enough effect; inconclusive = small, poorly fitted or top-dose-only effect, or another doubt; inactive = no such curve, though single readings can be large; an effect the other way counts as inactive or inconclusive.

SMILES	HT1080NT lethal	HT1080 IDH1KD tx	KB-V1 cytotox	ATXN2 expr inh	S2 tox	KB-3-1 cytotox
CC(=O)c1ccc(NC(=O)c2noc(C(C)C)c2[N+](=O)[O-])cc1	0	0	0	0	0	0
CC(Sc1ncnc2sccc12)C(=O)Nc1ccc(S(=O)(=O)N2CCOCC2)cc1 (centres undefined)	0	0	23.1µM	0	0	0
C=CCCC(=O)Nc1nc(C)c(-c2csc(Nc3ccc(Cl)cc3Cl)n2)s1	16.4µM	?	?	0	0	?
Cc1ccc(C(=O)N2CCC(N3CCN(Cc4ccc(F)cc4)C(=O)C3=O)CC2)cc1	-	-	0	0	0	0
CC(=O)NC(c1ccco1)c1ccc2cccnc2c1O (centres undefined)	?	?	?	10µM	0	8.2µM
Cc1cc(C)c2nc(C(F)(F)F)c(C#N)c(N)c2c1	0	0	?	0	0	?
S=C(N/N=C/c1ccccc1Cl)Nc1ccccc1	14µM	4µM	0	0	0	0
Cc1ccc(-c2ccc(CN3C(CC(C)C)C(=O)N(Cc4cn(CCC5OCCO5)nn4)CCS3(=O)=O)cc2)cc1 (centres undefined)	18µM	18µM	0	25µM	35µM	?
Cc1ccccc1CS(=O)(=O)Cc1ccc(C(=O)NCCc2ccc(Cl)cc2)o1	-	-	0	-	-	0
COc1ccc(S(=O)(=O)N2CCCCC2)cc1NC(=O)CCc1cc(OC)c(OC)c(OC)c1	0	0	0	-	?	0
CC(=O)c1ccc(NC(=O)Cn2c(=O)oc3cc(S(=O)(=O)N4CCCCC4)ccc32)cc1	-	-	0	0	0	0
O=C(CN1C(=O)C2CCCCN2c2ccc(C(=O)N3CCCC3)cc21)NCc1cccc(Cl)c1 (centres undefined)	-	-	0	0	0	0
Cc1ccccc1NS(=O)(=O)c1cc(C(=O)N2CCc3ccccc3C2)ccc1C	0	0	7.31µM	0	?	0
C(=C\c1c[nH]c2ccccc12)/c1cc[n+](C2CCCCC2)cc1	-	-	0	-	-	0
COC(=O)N/N=C/c1ccc(OS(=O)(=O)c2ccc(C)cc2)c(OC)c1	0	0	0	0	0	0
CCOC(=O)C1=C(CN2CC(C)CC(C)C2)NC(=O)NC1c1ccc2c(c1)OCO2 (centres undefined)	0	0	18.4µM	-	0	0
O=C(CN1CCN(Cc2cccc(C(F)(F)F)c2)CC1)NCC(=O)Nc1ccc(F)c(F)c1F	0	0	23µM	0	0	0
C=CC[C@@H](CC(=O)N(CCO)Cc1ccccc1)C(=O)N[C@@H](COC(=O)[C@@H](CC=C)Cc1ccc(F)cc1)Cc1c[nH]c2ccccc12	?	?	?	0	?	?
COc1ccc(OC)c(NC(=O)CCc2c(C)nc3c(c(C)nn3C(C)(C)C)c2C)c1	-	-	0	0	0	0
O=C(CCc1nc(-c2ccccc2Cl)no1)NC1CCCCC1	0	0	0	0	0	0
COc1ccc(F)cc1-c1cc(C(=O)Nc2ccc(C)c(NS(C)(=O)=O)c2)[nH]n1	?	?	0	25µM	3.5µM	0
Cc1ccc2[nH]c3c(c2c1)CCCC3=O	0	0	1.84µM	0	?	1.84µM
COc1ccc(Cl)cc1Cn1c(C)c(C(=O)NCc2ccc(C#N)cc2)sc1=O	0	0	?	0	0	0
O=[N+]([O-])c1ccc(-c2ccc(/C=N/Nc3nc(N4CCCCC4)nc(N4CCCCC4)n3)o2)cc1	0	0	0	0[11.3 µM]	-	0
CC1CCCCN1C(=O)c1ccc2c(c1)N(Cc1ccc(F)cc1)C(=O)c1ccccc1S2(=O)=O (centres undefined)	-	-	0	0	0	0
SMILES	HT1080NT lethal	HT1080 IDH1KD tx	KB-V1 cytotox	ATXN2 expr inh	S2 tox	KB-3-1 cytotox
COc1cc(NC(C)=O)ccc1NC(=O)c1cc2ccccc2o1	0	0	0	-	0	0
COc1ccc(Cc2ccc(NC(N)=O)cc2)cc1-c1cccc(Cl)c1	-	-	-	0	-	-
OCCN1CCN(c2ncnc3c2c(-c2ccccc2)cn3-c2ccc(F)cc2)CC1	?	18.4µM	0	0	0	0
CC(C)c1ccc(N=C2N=C(N)c3ccccc32)cc1	18.4µM	?	?	?	-	?
Nc1nc2ccccc2n1C(=O)c1ccccc1	?	?	?	-	?	0
CC(C)c1ccc2oc(-c3cc(N)ccc3O)nc2c1	0	0	18µM	0	0	0
COc1ccc(Cl)cc1NC(=O)CSc1nc2ccccc2nc1N1CCCCC1	-	-	?	0	0	0
CC(=O)c1ccc(N2CCN(S(=O)(=O)c3ccc4c(c3)CC(C)N4C(C)=O)CC2)cc1 (centres undefined)	?	?	8.2µM	0	0	?
N#C/C(=C/c1ccc(N2CCOCC2)o1)c1ccc(Br)cc1	?	?	18.4µM	0	0	?
CCc1ccc(NC(=O)Cn2c(=O)c3cc(Cl)ccc3n3nncc23)cc1	-	-	0	0	0	0
Cc1cccc(N2CCN(C(=O)c3cc4ccc5cccnc5c4[nH]3)CC2C)c1 (centres undefined)	-	-	0	-	-	0
O=C(NCCO)c1cn(C2CCN(Cc3c(F)cccc3Cl)CC2)nn1	-	-	-	-	0	-
Cc1cccc(OCC(=O)NC(C)C(=O)N/N=C/c2c(OCc3ccccc3)ccc3ccccc23)c1 (centres undefined)	?	?	16.4µM	0	0	?
O=C(CCc1nc(-c2ccccc2)no1)NC1CCCCC1	0	0	20.6µM	0	0	0
CNC1CCC(N(Cc2cccc(-c3ccncc3)c2)C(=O)c2sc3ccccc3c2Cl)CC1 (centres undefined)	-	-	-	24µM	-	-
Cc1ccc([N+](=O)[O-])c(OCCN2C(=O)NC(C)(C)C2=O)c1	0	0	0	-	0	0
Cc1ccccc1NCc1ccc(O)c2ncccc12	3.16µM	0.708µM	?	?	0	0
CCOc1ccc(C2=Nn3c(nnc3-c3ccccc3OC)SC2)cc1	0.206µM	0.0103µM	?	0	0	0.0116µM
CCOC(=O)c1c(C)c(C(=O)NCc2cccs2)c(C)n1CC	?	0	15µM	0	0	0
CN1c2ccc(Cl)cc2C(=O)NC1c1ccc([N+](=O)[O-])s1 (centres undefined)	?	23.1µM	0	0	0	0
CC(=O)C1(C)CCC2C3C=C(C)C4=CC(=O)CCC4(C)C3CCC21C (centres undefined)	0	0	4.61µM	0	0	?
COc1ccc2nc(SCC(=O)c3c(C)[nH]c4ccccc34)nc(C)c2c1	-	-	?	0	0	0
COC(=O)N1CCN(c2ccc(OC)cc2)CC1	?	0	?	0	0	0
O=C(CCCOc1ccc(Cl)cc1Cl)N/N=C/c1ccccc1O	?	?	0	25.1µM	?	0
Cc1ccc(Cn2c(SCC(=O)N3CC(=O)Nc4ccccc43)nc3ccccc3c2=O)cc1	0	?	20.6µM	0	0	0

High-throughput results deposited in PubChem by National Center for Advancing Translational Sciences (NCATS).
